The list is not random: actives were taken first. Their share in the collection is about 3.1%.
SKOV3 invasion: ovarian cancer metastasis inhibition, 3D TME model; SKOV3ip1-GFP adhesion/invasion on 3D omental model, fluorescence; Potency, µM (highest dose often 45.8 µM), for the others: at the top dose activity change, negative = inhibition, most hits filed as inhibitors; 46,000 tested, 0.1% active; AID 1963576;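 further: plate controls were DMSO wells for no effect and tomatine positive control wells for full effect; nearly all actives have a fitted effect of over 65% in size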
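qHTS, 4-pt dose (0.36-46 umol/L); SKOV3ip1-GFP, 1,200 cells/well, no FBS; primary omental fibroblast/mesothelial co-culture 48 h pre-grown; 2 h RT + 16 h 37 C; PBS wash, 4% PFA; GFP count 488/509 nm.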
mTORC1 inh: inhibitors of mTORC1 signaling in Tsc2-/- p53-/- MEF cells. Tsc2-/- p53-/- MEF, phospho-rpS6 immunofluorescence/PI, 24 h. Potency, µM (top dose mostly 38.3 µM), for the others: at the top dose activity change, negative = inhibition, most hits filed as inhibitors. 44,000 tested, 0.78% active. AID 493208;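 further: plate controls were DMSO for no effect and rapamycin for full effect; nearly all actives have a fitted effect of over 50% in size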
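Immunofluorescence of rpS6 phosphorylation in Tsc2-/-, p53-/- MEFs after 24 h compound exposure, normalized to propidium iodide signal. Activity is expressed as % positive cells, thresholded with 7.5 nM rapamycin.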
p53null 32C kill: kills p53 null cells at the permissive temperature; H1299-neo p53 null cells, ATP luminescence, 24 h, 32C; Potency, µM (doses to about 46.1 µM), for the others: top-dose activity change, negative = cytotoxicity, hits mostly cytotoxic; 55,000 tested, 0.62% active; AID 903;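 further: 0% = DMSO only and -100% = full killing by 100 µM tamoxifen; nearly all actives have a fitted effect of over 55% in size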
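Luminescent ATP readout gave cell viability of p53-null H1299-neo cells after a 24 h compound exposure at the permissive 32C. Titrations ran up to 46 uM, and AC50s were fitted with the standard Hill equation.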
PMP22 txn prim: PMP22 gene transcription modulation. S16 Pmp22-F2sN Schwann cells, FLuc/NLuc coincidence luminescence, 24 h. Potency, µM (doses to about 57.5 µM), inactives show top-dose activity change, negative = inhibition, actives largely listed as inhibitors. 43,000 tested, 2% active. AID 1508649; active means clear falling dose curves in both reporters; inconclusive means both reporters move, but less clearly or upward; inactive means either reporter flat; the % is the NLuc reporter signal
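S16 Schwann cells carrying FLuc/NLuc coincidence reporter in the Pmp22 3' UTR treated with compound 24 h at 37C; FLuc then NLuc luminescence read sequentially by dual-luciferase reagents.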
S16 viability: S16 Schwann cell cytotoxicity; 43,000 tested, 0.48% active; Potency, µM (titrated, usually from 57.5 µM), for inactives: at the highest dose activity change, negative = cytotoxicity, actives largely listed as cytotoxic; S16 Pmp22-F2sN Schwann cells viability, CellTiter-Glo, 24 h; further: nearly all actives have a fitted effect of over 65% in size
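Viability was measured by CellTiter-Glo luminescence (15 min, room temperature). This followed 24 h at 37 °C of compound exposure (23 nL pin transfer) in S16 Pmp22-F2sN Schwann cells, 500-1,000 per well.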
p53null 39C kill: selectivity test: cytotoxicity in p53 null cells, nonpermissive temperature; H1299 p53-null (neo) cells, 39C, ATPlite viability, 24 h; AID 904; 55,000 tested, 0.97% active; Potency, µM (series often up to 46.1 µM), inactives show at the top dose activity, negative = cell killing, hits mostly cytotoxic;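 further: 0% = DMSO only and -100% = full killing by 100 µM tamoxifen; nearly all actives have a fitted effect of over 50% in size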
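Luminescent ATP signal reported cell survival after H1299 lines (neo, p53 null; or p53 A138V) received up to 46 uM compound and 24 hr incubation at 39C.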
Numbers without * were called inactive; i = inactive; ? = inconclusive; / = not tested or not shown. Unless noted, the call rests on the fitted dose curve; in most records, active means well fitted curve in the direction sought with a large enough effect; inconclusive means small, poorly fitted or top-dose-only effect, or another doubt; inactive means no such curve, though single readings can be large; an effect the other way counts as inactive or inconclusive. Unless noted, on the % scale 0 is the no-effect control and ±100 the full control effect; potency means the concentration at half of the fitted maximal effect.

SMILES	SKOV3 invasion	mTORC1 inh	p53null 32C kill	PMP22 txn prim	S16 viability	p53null 39C kill
COc1cc(C2N=C(N)Nc3nc4ccccc4n32)ccc1OCCC(C)C (centres undefined)	i	1%	/	?	?	/
CNC(=O)c1ccc(N2C(=S)N(c3ccc(C#N)c(C(F)(F)F)c3)C(=O)C2(C)C)cc1F	11%	/	/	/	/	/
CCN(CC)CCn1c(=N)n(CCOc2ccccc2Cl)c2ccccc21	?	5.8µM*	-21%	?	28µM*	3.2µM*
COc1ccc2c3n(c(=NC(=O)c4cccnc4)nc2c1OC)CCN3	-8%	/	/	/	/	/
O=C(NCCc1ccccc1)c1ccc(CSc2nc3cccnc3n2Cc2ccc(F)cc2)cc1	-9%	-3%	12%	-35%	-26%	-1%
COc1ccc(C(=O)NCC(c2cccnc2)N2CCN(c3ccc(F)cc3)CC2)cc1OC (centres undefined)	/	/	-11%	/	/	-1%
O=C1C2=C(Nc3ccccc3SC2c2ccccc2C(F)(F)F)c2ccccc21 (centres undefined)	i	?	-17%	13µM*	?	?
Oc1ccc(NCc2ccc(OCc3ccccc3)cc2)cc1	?	15µM*	?	4.6µM*	10µM*	?
CCOc1ccccc1CNC(=O)C1CCN(c2nnc(C)c3c(C)n(-c4ccc(C)cc4)nc23)CC1	7.9µM*	-13%	?	?	?	16µM*
COc1cc(/C=N/O)ccc1OCc1ccc(C(=O)O)cc1	/	/	13µM*	/	/	8.9µM*
C#CCN1C(=O)C(O)(CC(=O)c2ccc(OC)c(OC)c2)c2cc(Br)ccc21 (centres undefined)	?	5.2µM*	6%	?	?	?
CC(C)NC(=O)c1cc2c(s1)CCCC2	/	/	?	/	/	10µM*
O=C(O)c1ccc(-c2cc3cccnc3c(-c3ccc4nonc4c3)n2)cc1	7%	/	/	/	/	/
Cc1cc(Nc2cc(NC(=O)c3c(Cl)cccc3Cl)ccn2)nc(N)n1	45%	/	/	/	/	/
Cc1cccc(CCNC(=O)c2ccc3c(c2)nc2n3CCCCC2)c1	1%	1%	10µM*	1%	-3%	10µM*
CCN1CCC(N(Cc2ccc(F)cc2)C(=O)Nc2cc(Cl)ccc2C(=O)OC)CC1	11µM*	?	-6%	?	?	-26%
CCOc1ccc(-n2c(SCC(=O)NC3CCCCC3)nc3c([nH]c4ccccc43)c2=O)cc1	-6%	2%	5%	-4%	7%	80%
COc1ccc(NS(=O)(=O)c2cc(Br)cc3c2N(C(=O)C2CC2)CC3)cc1OC	0%	?	-20%	14µM*	-14%	13%
CCN1C[C@H](C)n2c(c(O)c3c(=O)n(Cc4ccc(F)c(Cl)c4)nc(C(=O)NC)c32)C1=O	8%	/	/	/	/	/
c1cc(-c2cnn3cc(-c4ccc(OCCN5CCCCC5)cc4)cnc23)ccn1	54%	/	/	/	/	/
COc1cccc(NC(=O)Nc2cc(-c3cn4cccnc4n3)ccc2C)c1	0%	4%	-10%	?	9%	?
O=C(NCc1ccncc1)C12C[C@H]3C[C@@H](C1)CC(c1ccc(Cl)cc1)(C3)C2	22%	/	/	/	/	/
Cc1cccc(C(=O)Nc2sc3c(c2C(=O)Nc2ccccc2)CCC3)c1	3%	8%	-2%	10%	7%	-1%
COCc1oc2ccc(NS(=O)(=O)c3ccc(C)cc3)cc2c1C(=O)OC	-7%	?	15%	7.1µM*	-26%	10%

From PubChem
